Compound activity from PubChem.
In the library only some 18% were active in any assay of this set; here they are far more common.
TDP1 cell noCPT: qHTS for Inhibitors of human tyrosyl-DNA phosphodiesterase 1 (TDP1): qHTS in cells in absence of CPT; DT40 Tdp1-/- hTDP1 cells, no CPT, ATP luminescence, 48 h; Potency, µM (highest dose often 46.2 µM), without a hit: at the highest dose activity change, negative = growth inhibition, most hits filed as inhibitors; 15% of 420,000 active; also: potency is read from the fitted curve at half-maximal effect; nearly all actives have a fitted effect of over 55% in size
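Cells were dispensed at 400 per well, compounds added by pin tool, plates incubated ≥48 hr at 37 °C, then CellTiter-Glo added for 30 min at room temperature before luminescence reading. Line: DT40 Tdp1-/- complemented with hTDP1; camptothecin omitted.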
IL1B secr inh: inhibitors of inflammasome signaling (IL-1 beta secretion). activity change, % at 57.5 µM. 4.7% of 360,000 active. THP-1 LPS/ATP IL-1B secretion, AlphaLISA, 16 h; hits give low values. AID 743279; in the data active = activity change below about -50%; inconclusive = mostly about -30% to -49%
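THP-1 cells pretreated 1 hr with compounds (up to 57.5 uM final), then stimulated with LPS (250 ng/mL final) plus ATP (1.25 mM final); secreted IL-1B measured by AlphaLISA after 16 hr, decreased signal indicating inhibition.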
VP16 counter: counter-screen for ROR gamma inhibitors: Gal4-VP16 reporter | Drosophila S2 Gal4-VP16 UAS-luciferase, luminescence, 20 h | Potency, µM (highest dose often 53.6 µM), for inactives: at the top dose activity, negative = inhibition, hits mostly inhibitors | 3.5% of 310,000 active | AID 2546;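 also: Gal4-VP16 expression switched on by copper sulfate through the metallothionein promoter; potency is read from the fitted curve at half-maximal effect; nearly all actives have a fitted effect of over 50% in size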
TDP1 cell CPT: growth inhibition of DT40 Tdp1-/-;hTDP1 cells with camptothecin (screen for TDP1 inhibitors). AID 686979. chicken DT40 Tdp1-/-;hTDP1 cells + 20 nM CPT, ATP luminescence, 48 h. 12% of 420,000 active. Potency, µM (series often up to 46.2 µM), for inactives: at the highest dose activity change, negative = growth inhibition, hits mostly inhibitors; also: potency is read from the fitted curve at half-maximal effect; nearly all actives have a fitted effect of over 55% in size
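Chicken DT40 Tdp1-/- cells stably complemented with human TDP1 were seeded at 400 cells/well in medium containing 20 nM camptothecin, exposed to pin-transferred compounds, and grown at 37 °C for at least 48 hr. Viability was read as ATP luminescence.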
LDHA inh: blocks human lactate dehydrogenase A; activity change, % (values are at about 110 or 230 µM); purified LDHA, NADH/diaphorase-resazurin fluorescence; hits give low values; P00338; 0.15% of 480,000 active; in the data active = activity change below about -30%; inconclusive = mostly about -25% to -30%;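 also: plate controls were DMSO wells for no effect and wells without enzyme for full effect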
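LDH5 2 nM; NADH 0.06 mM, pyruvate 0.2 mM; 200 mM Tris pH 7.4, EDTA, Tween-20; 5 min RT. Detection: diaphorase 0.133 mg/mL + resazurin 37 µM, fluorescence ex540/em590 at 0 and 20 min; normalized to enzyme-free and DMSO wells.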
RORgamma inh: blocks mouse ROR gamma transcriptional activity | AID 2551 | Potency, µM (doses to about 53.6 µM), for inactives: at the top dose activity change, negative = inhibition, hits mostly inhibitors | 5.4% of 310,000 active | P51450 | Drosophila S2 Gal4-RORgamma UAS-luciferase reporter, 20 h; also: potency is read from the fitted curve at half-maximal effect; nearly all actives have a fitted effect of over 60% in size
Target sequence (P51450 whole entry, looked up, the tested form may be a part): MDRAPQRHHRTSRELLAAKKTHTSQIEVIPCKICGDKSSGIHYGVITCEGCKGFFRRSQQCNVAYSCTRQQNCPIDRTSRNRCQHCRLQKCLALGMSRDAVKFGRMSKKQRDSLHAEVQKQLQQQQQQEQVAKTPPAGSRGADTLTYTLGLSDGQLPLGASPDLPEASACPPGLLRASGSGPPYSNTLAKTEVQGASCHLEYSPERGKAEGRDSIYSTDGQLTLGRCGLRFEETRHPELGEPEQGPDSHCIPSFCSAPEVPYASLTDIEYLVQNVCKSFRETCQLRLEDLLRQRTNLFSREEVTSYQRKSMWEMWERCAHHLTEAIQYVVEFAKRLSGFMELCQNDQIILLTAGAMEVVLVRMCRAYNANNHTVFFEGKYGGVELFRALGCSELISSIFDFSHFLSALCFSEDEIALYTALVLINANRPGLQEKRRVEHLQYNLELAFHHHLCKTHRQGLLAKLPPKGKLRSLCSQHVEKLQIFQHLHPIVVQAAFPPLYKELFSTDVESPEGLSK
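Luminescence from a UAS-regulated Photinus luciferase reporter in stably transfected Drosophila Schneider cells is measured; decreased signal marks ROR gamma inhibition. Fusion expression is induced by 700 uM copper sulfate for 20 hr.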
Numbers without * were called inactive. Unless noted, calls follow the shape of the dose curve; as a rule, active = well fitted curve in the direction sought with a large enough effect; inconclusive = small, poorly fitted or top-dose-only effect, or another doubt; inactive = no such curve, though single readings can be large; an effect the other way counts as inactive or inconclusive. Unless noted, % is scaled to controls: 0 for no effect and ±100 for the full control effect.

How did O=C(Nc1nc(C23CC4CC(CC(C4)C2)C3)cs1)c1cc(-c2cccnc2)nc2ccccc12 do in these assays?
LDHA inh: -2.4

What do the screens show for `COC(=O)c1ccc(-c2noc(CN(C)CCC3CCCCO3)n2)cc1` (stereo unspecified)?
TDP1 cell noCPT: inconclusive; IL1B secr inh: 33.5; VP16 counter: 5.62µM*; TDP1 cell CPT: 1.7%; LDHA inh: -4.6; RORgamma inh: 5.62µM*

How did COc1ccc(/C=C/C(=O)Nc2nc3n(n2)C(c2ccccc2)C=C(c2ccccc2)N3)cc1 (stereo unspecified) do in these assays?
TDP1 cell noCPT: 5.8µM*; TDP1 cell CPT: 7.31µM*; LDHA inh: 1.3

Results for C[C@@]12C(=O)N(Cc3ccccc3)CC(=O)N1[C@H]1c3cc(Cl)ccc3OC[C@@H]1[C@@H]2c1ccccc1 ?
TDP1 cell noCPT: 18.4µM*; IL1B secr inh: -27.9; TDP1 cell CPT: inconclusive; LDHA inh: 0.1

What do the screens show for `CN1CCc2nc(SCC(=O)Nc3cccc(F)c3)c(C#N)c(-c3cccs3)c2C1`?
TDP1 cell noCPT: inconclusive; IL1B secr inh: 0.0; VP16 counter: -1.5%; TDP1 cell CPT: inconclusive; LDHA inh: 5.8; RORgamma inh: 9.2%

Results for O=C1CC(=O)CC(c2ccc(Cl)cc2)C1 ?
LDHA inh: -3.7

What do the screens show for `Cc1ccc(N2C(=O)C3C4C=CC(CNC(=S)Nc5ccc(Cl)cc5)(O4)C3C2=O)cc1` (stereo unspecified)?
TDP1 cell noCPT: 23.1µM*; IL1B secr inh: -19.0; VP16 counter: 3.16µM*; TDP1 cell CPT: inconclusive; LDHA inh: -5.9; RORgamma inh: 7.08µM*

Results for CCCn1c2ccccc2c2cnn(CC(=O)NCCc3ccc(OCC)cc3)c(=O)c21 ?
TDP1 cell noCPT: 23.1µM*; TDP1 cell CPT: inconclusive; LDHA inh: -0.4

Results for COc1ccc(OCC(=O)Nc2ccc3oc(-c4cccc(F)c4)nc3c2)cc1 ?
LDHA inh: 7.4

What do the screens show for `Cc1ccc(NC(=O)C(=O)c2cn(CC(=O)N3CCOCC3)c3ccccc23)cc1F`?
LDHA inh: 10.0

Results for O=C(Nc1ccc(O)c(-c2nc3ccccc3o2)c1)c1ccccc1F ?
LDHA inh: -4.2

What do the screens show for `CCCCCCCNC(=O)C1(CC2CC(c3ccc(Cl)cc3)=NO2)CCN(C(=O)c2cc(OCC)c(OCC)c(OCC)c2)CC1` (stereo unspecified)?
TDP1 cell noCPT: 10.3µM*; IL1B secr inh: -27.7; VP16 counter: -10.4%; TDP1 cell CPT: 20.6µM*; LDHA inh: 0.2; RORgamma inh: 20.2%

Results for COc1ccc(OC)c(/C(O)=C/C(=O)C(=O)Nc2cc(C)cc(C)c2)c1 ?
TDP1 cell noCPT: 18.4µM*; IL1B secr inh: 52.8; VP16 counter: 17.8µM*; TDP1 cell CPT: inconclusive; LDHA inh: 4.7; RORgamma inh: 2.51µM*

How did CN(C)Cc1nc(SCC(=O)Nc2ccc(F)cc2)c2ccccc2n1 do in these assays?
LDHA inh: -6.6

What do the screens show for `Cc1ccccc1-n1c(SCC(=O)c2c(N)n(C)c(=O)n(C)c2=O)nc2sc3c(c2c1=O)CCCC3`?
TDP1 cell noCPT: 23.1µM*; IL1B secr inh: 9.6; VP16 counter: -14.2%; TDP1 cell CPT: 18.4µM*; LDHA inh: 0.7; RORgamma inh: -7.0%

How did Cc1ccc(NC(=O)CC2S/C(=N/N=C/c3c[nH]c4ccccc34)NC2=O)cc1 (stereo unspecified) do in these assays?
TDP1 cell noCPT: -9.8%; IL1B secr inh: 12.2; VP16 counter: -3.0%; TDP1 cell CPT: -2.0%; LDHA inh: -1.3; RORgamma inh: -12.4%

What do the screens show for `CCOC(=O)c1ccc(CN(Cc2ccccc2)S(=O)(=O)c2ccc(C)cc2)cc1`?
TDP1 cell noCPT: 16.4µM*; TDP1 cell CPT: 29.1µM*; LDHA inh: -5.2

How did C=CCNC(=O)c1cc(-c2ccccc2C)nc2ccccc12 do in these assays?
LDHA inh: -1.3

What do the screens show for `O=C(Nc1ccc(F)c(Cl)c1)c1cc(C2CCCN(S(=O)(=O)c3cccc4cccnc34)C2)on1` (stereo unspecified)?
TDP1 cell noCPT: 25.9µM*; IL1B secr inh: 3.4; TDP1 cell CPT: inconclusive; LDHA inh: -2.8

What do the screens show for `CCC(C)NC(=O)CSc1cc(C)c2cc(C)cc(C)c2n1` (stereo unspecified)?
LDHA inh: -2.6

Results for CN1c2ccccc2C(C)(C)C12CC(CCl)=NO2 (stereo unspecified) ?
TDP1 cell noCPT: 20.6µM*; IL1B secr inh: -12.3; VP16 counter: 9.4%; TDP1 cell CPT: 16.4µM*; LDHA inh: 5.5; RORgamma inh: -26.1%

How did COc1ccc(N2CCN(C(=O)c3ccc(COc4ccc5c(C)cc(=O)oc5c4)cc3)CC2)cc1 do in these assays?
TDP1 cell noCPT: 16.4µM*; IL1B secr inh: -20.1; VP16 counter: -22.5%; TDP1 cell CPT: inconclusive; LDHA inh: -2.4; RORgamma inh: 40.0%

What do the screens show for `Cc1cc(C(=O)NC2CCCc3c2cnn3-c2ccccc2F)nc(C)n1` (stereo unspecified)?
TDP1 cell noCPT: inconclusive; IL1B secr inh: -13.5; VP16 counter: -9.2%; TDP1 cell CPT: inconclusive; LDHA inh: -4.1; RORgamma inh: -1.1%

What do the screens show for `CCc1nc(N2CCC(C)CC2)c2oc3ccccc3c2n1`?
TDP1 cell noCPT: inconclusive; IL1B secr inh: 13.2; VP16 counter: inconclusive; TDP1 cell CPT: inconclusive; LDHA inh: -0.6; RORgamma inh: 11.2µM*

Results for CCOc1cc(CNCc2cccnc2)cc(Cl)c1OCC ?
LDHA inh: -4.0

What do the screens show for `Cc1csc(NC(=O)CSc2c3c(nc4cc(Cl)ccc24)CCCC3)n1`?
LDHA inh: 18.3

Results for Cc1ccccc1[C@H](NC1c2ccccc2C=Cc2ccccc21)P(=O)(c1ccccc1)c1ccccc1 ?
TDP1 cell noCPT: inconclusive; IL1B secr inh: -74.3*; TDP1 cell CPT: inconclusive; LDHA inh: 2.2

How did CCOC(=O)c1cnc2c(Cl)cccc2c1Nc1ccc(OCC)cc1 do in these assays?
LDHA inh: -5.6

How did Cc1ccccc1CNC(=O)c1ccc(Cn2c(SCc3ccccc3)nc3cccnc32)cc1 do in these assays?
TDP1 cell noCPT: inconclusive; TDP1 cell CPT: inconclusive; LDHA inh: 1.0

Results for CCN(CC)C1Oc2cc3c(cc2C(c2cccc(OC)c2O)C1C)OCO3 (stereo unspecified) ?
TDP1 cell noCPT: 23.1µM*; IL1B secr inh: -25.0; TDP1 cell CPT: inconclusive; LDHA inh: 0.9

Results for O=C(c1ccncc1)N1CCN(C2CCC(c3ccccc3)CC2)CC1 (stereo unspecified) ?
TDP1 cell noCPT: -29.7%; IL1B secr inh: 12.5; VP16 counter: -5.9%; TDP1 cell CPT: 4.9%; LDHA inh: -31.7*; RORgamma inh: -23.6%
